Activity calls are given as the source filed them. No rule for the calls is given here.
Tested on: Cdc42
Assay: GTPase panel EC50 shift with labeled GTP level, profiling panel, mechanism study, biochemical, four GTPases, bead flow cytometry (AID 743330)
Conditions: bead-based flow cytometry, fluorescent GTP binding to GTPases

| Compound | EC50 | outcome |
| --- | --- | --- |
| CC1(C)Cc2c(sc(NC(=S)NC(=O)c3ccc(F)cc3)c2C(=O)O)CO1 | 76 nM (active) | – |
| CCC1(C)Cc2c(sc(NC(=S)NC(=O)c3ccccc3)c2C(=O)O)CO1 (configuration not stated) | – | inactive |

Source: PubChem BioAssay AID743330 (NMMLSC, 2014)
